Out of some 360,000 compounds screened, about 6,000 (1.7%) were called active. Where a call stands in place of a potency, no number is given. About 8% were inconclusive and are not listed. This is one part of a sample in which actives are shown more often than they occur. The call rests on the fitted dose curve; in most records, active means well fitted cell-killing curve with a large enough effect; inconclusive means small, poorly fitted or top-dose-only effect, or effect the other way; inactive means flat fitted curve, though single readings scatter.
Test: qHTS for induction of synthetic lethality in tumor cells producing 2HG: qHTS for the HT-1080-NT fibrosarcoma cell line; further: nearly all actives have a fitted effect of over 55% in size
Settings: HT-1080-NT fibrosarcoma viability, CellTiter-Glo ATP luminescence, 48 h; series mostly up to 46.1 µM
Excerpt: Unbiased genomic sequencing for 22 glioma genomes found recurrent mutation of IDH1 on chromosome 2q33, a gene encoding the cytosolic isoform of IDH1 associated with the tricarboxylic acid cycle (TCA) that catalyzes the oxidative decarboxylation of isocitrate, yielding alpha-ketoglutarate and CO2 via NADP+ to NADPH conversion. Subsequent studies confirmed the recurrent IDH mutations in up to 70% of secondary gliomas and in 10% of AML cases. In addition, the somatic mutation of cancer-associated IDH1 is a point mutation resulting in various amino-acid substituents at Arginine132 (IDH1 R132), a key residue found in the enzyme's active site that when mutated, results in the loss-of-function in metabolizing isocitrate but confers a gain-of-function to produce the oncometabolite 2-hydroxyglutarate (2HG). This in effect defines IDH1 as an oncogene and provides an extraordinary opportunity to discover chemical probes against mutant IDH1 that may translate into much needed new therapies for glioma and AML patients.
This assay aims to perform a synthetic lethal screen for chemical probes specific for 2HG-producing tumor cells using matched paired cell lines (1) HT-1080-NT fibrosarcoma cell line that overproduces 2HG and (2) HT-1080-IDH1KD cell line which has IDH1 expression knocked-down. Desirable compounds are toxic to the NT fibrosarcoma cells but not to the IDH1KD cell line. The data in this AID corresponds to the results of the qHTS against the HT-1080-NT fibrosarcoma cell line.
[1] Dang L, Jin S, Su SM. IDH mutations in glioma and acute myeloid leukemia. Trends of Mol Med. 2010; 16(9): 387-97.
[2] Dang L et al. Cancer-associated IDH1 mutations produce 2-hydroxyglutarate. Nature. 2010; 465(7300):966.
NIH Molecular Libraries Probe Production Centers Network [MLPCN]
NIH Chemical Genomics Center [NCGC]
Assay Submitter (PI): Lenny Dang Ph.D., Agios Pharmaceuticals
Suspensions of trypsinized HT-1080-NT cells were dispensed into white, tissue culture-treated, solid 1536-well plates at 5uL/well (750 cells/well final concentration) in RPMI medium supplemented with 5% FBS. Plates were incubated at 37 degrees C for 2 hours, after which 23 nL of compounds or DMSO were delivered to each well using a pin tool. Plates were then incubated at 37 degrees C for an additional 48 hours. CellTiter-Glo viability reagent (Promega) was dispensed into wells (2.5uL/well) and incubated at room temperature for 10 minutes. The plates were measured on a PerkinElmer ViewLux plate reader for luminescent signal (clear filter, 1 sec exp). DMSO-treated control wells and media-only (no cells) control wells were used to normalize %Activity of identified toxic compounds; DMSO-treated wells corresponded to 0%Activity (100% viability), while media-only controls were used to normalize 100%Activity (0% viability).
Concentration-response curves were fitted to the signals arising from the resulting luminescence. The concentration-effect curves were then classified based on curve quality (r2), response magnitude and degree of measured activity, and compounds were subsequently categorized based on their curve class.
Potency means the concentration at half of the fitted maximal effect.

SMILES | Potency
COc1ccc(C2C=C(C)Oc3c2c(=O)oc2ccccc32)cc1OC (stereo not given) | inactive
CC[C@H]1CC2CN3CCc4c([nH]c5ccccc45)C(C(=O)OC)(C2)C13 (stereo not given in full) | inactive
O=C(NC1CCCCC1)N1Cc2cc(N3CCCCC3)ccc2-n2nncc2C1 | inactive
CC(=O)c1c(O)n(C2CCCCCC2)c(=O)[nH]c1=O | inactive
O=c1c2ccccc2nc(/C=C/c2ccc(F)cc2)n1-c1ccccc1O | 23.1 µM (active)
CC=C(C)C(=O)OC1CCN2CC=C(COC(=O)C(O)(C(C)OC)C(C)(C)O)C12 (stereo not given) | inactive
CCOc1ccc(-c2cc(C)[n+](CCN(CC)CC)c(-c3ccc(OCC)cc3)c2)cc1 | 8.2 µM (active)
CC1([N+](=O)[O-])COP(=O)(Nc2ccc(F)cc2)OC1 (stereo not given) | inactive
O=c1[nH]c(CN2CC=C(c3ccccc3)CC2)nc2scc(-c3cccs3)c12 | inactive
COc1ccc(CCn2c(O)c(C=NC3CC3)c(=O)[nH]c2=O)cc1OC | inactive
O=c1c2ccccc2[nH]c(=S)n1-c1cccc(Cl)c1 | inactive
CCC1(C)CC(CCNCc2ccc(N(C)C)cc2)(c2ccc(F)cc2)CCO1 (stereo not given) | inactive
COc1cc(Cn2c(N)c(C(=O)NCc3ccco3)c3nc4ccccc4nc32)cc(OC)c1OC | 12.6 µM (active)
COc1ccc(-c2nn(CCC#N)cc2C(=O)Nc2ccc(C(C)=O)cc2)cc1 | inactive
S=C(NCCc1ccccc1)N1Cc2cc(N3CCOCC3)ccc2-n2nncc2C1 | inactive
COC1C(O)C(C)OC(OC2CCC3(C=O)C(CCC4C3CCC3(C)C(C5=CC(=O)OC5)CCC43O)C2)C1O (stereo not given) | 0.206 µM (active)
Cc1ccc(Cn2nnnc2CN2CCC(n3nnc4ccccc43)CC2)cc1 | inactive
O=P(OC1=CCCCC1)(c1ccccc1)c1ccccc1 | inactive
COc1ccccc1OC(=O)c1ccc(C)c(S(=O)(=O)N2CCOCC2)c1 | inactive
Cc1ncoc1C(=O)NCC1=C(c2cccc3ccccc23)C[C@@H]2CC[C@H]1N2Cc1ccco1 | inactive
CCOC(=O)c1cccc(C2=C(CNC(=O)c3ccncc3)[C@H]3CC[C@@H](C2)N3Cc2ccccc2)c1 | inactive
Oc1cc2c(cc1CN1CCN(c3ccccc3)CC1)OCO2 | inactive
CCn1cc(CN2CCCC(C(=O)c3cccc(C(F)(F)F)c3)C2)cn1 (stereo not given) | inactive
O=C1C2CCN(CC2)C1(CO)CO | inactive
COc1ccc2c3c1O[C@H]1C[C@@H](O)C=C[C@@]31CCN(C)C2 | 8.2 µM (active)
CSC1=NP(=S)(SC)N(C)c2nc3n(c21)CCC3 (stereo not given) | inactive
Cc1cc(-c2ccc(N)c(C)c2)ccc1N | inactive

SMILES | Potency
CCOC(=O)[C@]12Cc3cc(OC)ccc3[C@H]1N(C(C)C)C(=O)c1ccccc12 | 11.6 µM (active)
C[C@]12CCC3C(CC[C@H]4C[C@@H](O)CC[C@]34C)C1C[C@@H](O)[C@H]2O (stereo not given in full) | inactive
CC(=O)OC1C2(CC3N4C(=O)C5(CO)SSC4(CC31O)C(=O)N5C)OC(C)C(C)(C)C2=O (stereo not given) | 0.651 µM (active)
Cc1ccc(OC(=O)N(C)C[C@@H]2OCc3cnnn3CCCC(=O)N([C@H](C)CO)C[C@@H]2C)cc1 | inactive
COC1=CC=C2[C@H]3Cc4ccc(OC)c5c4[C@@]2(CCN3C)C1O5 (stereo not given in full) | inactive
COC(=O)C[C@H]1CC[C@H]2NC[C@@H](O)COC[C@@H]2O1 | inactive
COC(=O)C1=C(c2ccc(OCc3ccccc3)cc2)C[C@@H]2CC[C@H]1N2C(=O)NCc1ccc(Cl)cc1 | inactive
CCCC(C)n1[nH]c(=O)c2c1NC(=O)CSC2c1ccc(OC)c(OC)c1 (stereo not given) | inactive
CCOP(=S)(OCC)C(O)CCCCCn1c(=O)c(F)cn(C2CCCO2)c1=O (stereo not given) | inactive
Cc1nc2ccccc2c(=O)n1-c1ccc(Cl)cc1Cl | inactive
c1cc2c(c(NC3=NCCCS3)c1)CCCC2 | inactive
CC1=CC(=Cc2sc3ccccc3[n+]2C)C=C(C)O1 | 8.2 µM (active)
COC(=O)CN(CCCl)P1(=O)OCCCN1CCCl (stereo not given) | inactive
O=[N+]([O-])c1ccc(C2C3C(c4ccccc4)=NC4(CCCCC4)N32)cc1 (stereo not given) | inactive
CC(C)CN1Cc2cc(N3CCCCC3)ccc2-n2nncc2C1 | inactive
Nc1ccc(Cc2ccc(N)c(Cl)c2)cc1Cl | inactive
CCOC(=O)[C@]12Cc3ccccc3[C@H]1N(C1CCCCC1)C(=O)c1cc(OC)ccc12 | 5.8 µM (active)
CN(C)CC1Oc2ccccc2OC1(O)c1ccccc1 (stereo not given) | 8.2 µM (active)
COc1cc(C(=O)N2Cc3ccc(Br)cc3-n3nncc3C2)cc(OC)c1OC | inactive
Cc1c(Oc2cc(NN3CCCCC3)c([N+](=O)[O-])cc2[N+](=O)[O-])cccc1[N+](=O)[O-] | inactive
O=[N+]([O-])c1ccc(Cl)c(Cl)c1 | inactive
O=c1c2ccccc2nc(CBr)n1-c1ccc(Cl)cc1 | inactive
C[C@]12CCC3C(CC[C@H]4C[C@@H](O)CC[C@]34C)C1CC[C@@H]2O (stereo not given in full) | inactive
COC(=O)C1=C(c2ccc(OCc3ccccc3)cc2)C[C@@H]2CC[C@H]1N2C(=O)NCc1cccc(F)c1 | inactive
O=c1c2ccccc2nc(/C=C/c2ccco2)n1-c1ccccc1O | inactive
COC(=O)C1=C(c2ccc(F)cc2F)C[C@@H]2CC[C@H]1N2C(=O)NC1CC1 | inactive
C[C@@H]1C[C@@H]2O[C@H]2/C=C\C=C\C(=O)Cc2c(Cl)c(O)cc(O)c2C(=O)O1 | 8.2 µM (active)

SMILES | Potency
CCOC(=O)CNC(=O)N1Cc2cc(N3CCCCC3)ccc2-n2nncc2C1 | inactive
CSCCC(c1nnnn1C(C)(C)C)N1CCC(n2c(=O)[nH]c3ccccc32)CC1 (stereo not given) | inactive
CC(=O)NCC1=C(c2ccc3ccccc3c2)C[C@@H]2CC[C@H]1N2Cc1ccco1 | inactive
CCc1cccc2c(C#N)cn(CC(=O)N3CCOCC3)c12 | inactive
O=c1[nH]c2ccccc2n1C1CCN(C(c2ccccc2)c2nnnn2Cc2ccccc2)CC1 (stereo not given) | 13 µM (active)
CCCCCCCCCCCCn1ccc(=N)cc1 | 2.59 µM (active)
COC(=O)C1=C(c2ccc(Cl)c(C(F)(F)F)c2)C[C@@H]2CC[C@H]1N2C(=O)NC1CC1 | inactive
C[C@H]1CN([C@@H](C)CO)C(=O)CCCn2nncc2CO[C@H]1CN(C)C(=O)Oc1ccccc1 | inactive
CC1CCCN1CCC(C(N)=O)(c1ccccc1)c1ccccc1 (stereo not given) | inactive
c1ccc(N2Cc3ccccc3-n3nncc3C2)nc1 | inactive
CCOC(=O)C1CN(C)CCC1=O (stereo not given) | inactive
C[C@]12CC[C@H](O)C[C@H]1CC[C@@H]1C2CC[C@]2(C)[C@@H](C3=CC(=O)OC3)[C@@H](O)C[C@]12O (stereo not given in full) | 5.8 µM (active)
C=Cn1ccnc1P(=S)(c1cc(N(CC)CC)ns1)c1nccn1C=C | inactive
CCN(N=Nc1nonc1OC)c1nonc1OC | inactive
c1ccc(C(CN2CCCCC2)c2ccccc2)cc1 | inactive
COc1ccc2c(c1O)-c1cccc3c1[C@@H](C2)N(C)CC3 | inactive
COc1cc(C2c3cc4c(cc3C(O)C3COC(=O)C23)OCO4)cc(OC)c1OC (stereo not given) | 0.0058 µM (active)
COC(=O)C1=C(c2ccccc2)C[C@@H]2CC[C@H]1N2C(=O)NCc1ccco1 | inactive
COc1ccc(NC(=O)N2Cc3ccccc3-n3nncc3C2)cc1 | inactive
C[C@H]1CN([C@@H](C)CO)C(=O)CCCn2nncc2CO[C@H]1CN(C)C(=O)Oc1cccc2ccccc12 | inactive
CC(=CCOc1ccc2ccc(=O)oc2c1)C1=CC(=O)C(C)(C)O1 | inactive
COC1=C[C@@H]2[C@@H]3Cc4ccc(OC)c(O)c4[C@]2(CCN3C)CC1=O | inactive
CCOc1cccc(=NC2CCCCC2)c2c(C)[nH]c(C)c12 | 20.6 µM (active)
CCOC(=O)C1=C(C)OC(N)=C(C(=O)OC)C12C(=O)Nc1ccc(Br)cc12 (stereo not given) | inactive
CCN1C(=O)NC(=O)C2(CCCC2)C1=O | inactive
O=c1[nH]c(O)c(C=Nc2cc(F)cc(F)c2)c(=O)[nH]1 | inactive

— PubChem BioAssay AID686970 (National Center for Advancing Translational Sciences (NCATS), 2013)
